# According to the supplement of paper PMC8728848:
# The entries come from a sample that favours the strongest signals as a whole.
# B1: LCA (Lens culinaris), P02870 (protein)
# chain: MASLQTQMISFYLIFLSILLTTIFFFKVNSTETTSFSITKFSPDQKNLIFQGDGYTTKGKLTLTKAVKSTVGRALYSTPIHIWDRDTGNVANFVTSFTFVIDAPSSYNVADEFTFFIAPVDTKPQTGGGYLGVFNSKEYDKTSQTVAVEFDTFYNAAWDPSNKERHIGIDVNSIKSVNTKSWNLQNGERANVVIAFNAATNVLTVTLTYPNSLEEENVTSYTLNEVVPLKDVVPEWVRIGFSATTGAEFAAHEVHSWSFHSELGGTSSSKQAADA
# How the values were obtained:
# Test in all cases: glycan array binding signal (z-score within array); higher = stronger binding
# Settings in all cases: glycan notation: IUPAC condensed, linker removed
# [1] = target: GlcNAc(a1-4)Gal(b1-4)GlcNAc(b1-3)Gal(b1-4)Glc
# Outline: (§1)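 Columns mapping to the same glycan were averaged after glycan names were converted to IUPAC-condensed notation. The data come from 3228 arrays in the Consortium for Functional Glycomics database, limited to those with an available protein sequence. Binding is reported as a within-array Z-score averaged across arrays of one protein sequence and across linkers.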
# [2] = target: GlcNAc(b1-2)Man(a1-3)[GlcNAc(b1-2)Man(a1-6)]Man(b1-4)GlcNAc(b1-4)[Fuc(a1-6)]GlcNAc
# Outline: as §1
# [3] = target: GlcNAc(b1-2)[GlcNAc(b1-6)]Man(a1-6)[GlcNAc(b1-2)Man(a1-3)]Man(b1-4)GlcNAc(b1-4)[Fuc(a1-6)]GlcNAc
# Outline: as §1
# [4] = target: GlcNAc(b1-3)Gal(b1-4)GlcNAc(b1-2)Man(a1-3)[GlcNAc(b1-3)Gal(b1-4)GlcNAc(b1-2)Man(a1-6)]Man(b1-4)GlcNAc(b1-4)[Fuc(a1-6)]GlcNAc
# Outline: as §1
# [5] = target: GlcNAc(b1-3)Gal(b1-4)GlcNAc(b1-3)Gal(b1-4)GlcNAc
# Outline: as §1
# [6] = target: GlcNAc(b1-3)Gal(b1-4)GlcNAc(b1-3)Gal(b1-4)GlcNAc(b1-3)Gal(b1-4)GlcNAc(b1-3)Gal(b1-4)GlcNAc(b1-2)Man(a1-3)[GlcNAc(b1-3)Gal(b1-4)GlcNAc(b1-3)Gal(b1-4)GlcNAc(b1-3)Gal(b1-4)GlcNAc(b1-3)Gal(b1-4)GlcNAc(b1-2)Man(a1-6)]Man(b1-4)GlcNAc(b1-4)[Fuc(a1-6)]GlcNAc
# Outline: as §1
# GlcNAc(b1-3)GalNAc = target: GlcNAc(b1-3)GalNAc
# Outline: as §1
# [7] = target: GlcNAc(b1-4)GlcNAc(b1-4)GlcNAc
# Outline: as §1
# [8] = target: Kdn(a2-3)Gal(b1-4)[Fuc(a1-3)]GlcNAc
# Outline: as §1
# [9] = target: Man(a1-2)Man(a1-3)[Man(a1-2)Man(a1-6)]Man(a1-6)[Man(a1-2)Man(a1-2)Man(a1-3)]Man
# Outline: as §1
# [10] = target: Man(a1-2)Man(a1-3)[Man(a1-6)]Man(a1-6)[Man(a1-2)Man(a1-3)]Man(b1-4)GlcNAc(b1-4)GlcNAc
# Outline: as §1
# [11] = target: Man(a1-3)[Man(a1-6)]Man(b1-4)GlcNAc(b1-4)[Fuc(a1-6)]GlcNAc
# Outline: as §1
# [12] = target: Neu5Ac(a2-3)Gal(b1-4)GlcNAc(b1-2)Man(a1-3)[GlcNAc(b1-4)][Neu5Ac(a2-3)Gal(b1-4)GlcNAc(b1-2)Man(a1-6)]Man(b1-4)GlcNAc(b1-4)GlcNAc
# Outline: as §1
# [13] = target: Neu5Ac(a2-3)Gal(b1-4)GlcNAc(b1-3)Gal(b1-4)GlcNAc(b1-3)Gal(b1-4)GlcNAc
# Outline: as §1
# [14] = target: Neu5Ac(a2-3)Gal(b1-4)[Fuc(a1-3)]GlcNAc(b1-6)[Gal(b1-3)]GalNAc
# Outline: as §1
# [15] = target: Neu5Ac(a2-3)[GalNAc(b1-4)]Gal(b1-4)Glc
# Outline: as §1
# [16] = target: Neu5Ac(a2-3)[GalNAc(b1-4)]Gal(b1-4)GlcNAc(b1-3)GalNAc
# Outline: as §1
# [17] = target: Neu5Ac(a2-6)Gal(b1-3)GlcNAc(b1-3)[Gal(b1-4)GlcNAc(b1-6)]Gal(b1-4)Glc
# Outline: as §1
# [18] = target: Neu5Ac(a2-6)Gal(b1-4)GlcNAc
# Outline: as §1
# [19] = target: Neu5Ac(a2-6)Gal(b1-4)GlcNAc(b1-2)Man(a1-3)[Gal(b1-4)GlcNAc(b1-2)Man(a1-6)]Man(b1-4)GlcNAc(b1-4)GlcNAc
# Outline: as §1
# [20] = target: Neu5Ac(a2-6)Gal(b1-4)GlcNAc(b1-2)Man(a1-3)[Man(a1-6)]Man(b1-4)GlcNAc(b1-4)GlcNAc
# Outline: as §1
# [21] = target: Neu5Ac(a2-6)Gal(b1-4)GlcNAc(b1-2)Man(a1-3)[Neu5Ac(a2-6)Gal(b1-4)GlcNAc(b1-2)Man(a1-6)]Man(b1-4)GlcNAc(b1-4)[Fuc(a1-6)]GlcNAc
# Outline: as §1
# [22] = target: Neu5Ac(a2-6)Gal(b1-4)GlcNAc(b1-3)Gal(b1-4)GlcNAc(b1-3)GalNAc
# Outline: as §1
# [23] = target: Neu5Ac(a2-8)Neu5Ac(a2-3)Gal(b1-4)GlcNAc
# Outline: as §1
# [24] = target: Neu5Gc(a2-3)Gal(b1-3)[Fuc(a1-4)]GlcNAc
# Outline: as §1
# [25] = target: Neu5Gc(a2-3)Gal(b1-4)GlcNAc
# Outline: as §1
binder,measurement,setting,value
B1,glycan array binding signal (z-score),[1],-0.135
same,glycan array binding signal (z-score),[2],5.54
same,glycan array binding signal (z-score),[3],8.45
same,glycan array binding signal (z-score),[4],5.29
same,glycan array binding signal (z-score),[5],-0.199
same,glycan array binding signal (z-score),[6],3.94
same,glycan array binding signal (z-score),GlcNAc(b1-3)GalNAc,-0.209
same,glycan array binding signal (z-score),[7],-0.184
same,glycan array binding signal (z-score),[8],-0.228
same,glycan array binding signal (z-score),[9],1.19
same,glycan array binding signal (z-score),[10],2.09
same,glycan array binding signal (z-score),[11],6.07
same,glycan array binding signal (z-score),[12],-0.262
same,glycan array binding signal (z-score),[13],-0.228
same,glycan array binding signal (z-score),[14],-0.145
same,glycan array binding signal (z-score),[15],-0.235
same,glycan array binding signal (z-score),[16],0.102
same,glycan array binding signal (z-score),[17],-0.232
same,glycan array binding signal (z-score),[18],-0.202
same,glycan array binding signal (z-score),[19],-0.188
same,glycan array binding signal (z-score),[20],-0.239
same,glycan array binding signal (z-score),[21],4.04
same,glycan array binding signal (z-score),[22],-0.224
same,glycan array binding signal (z-score),[23],-0.237
same,glycan array binding signal (z-score),[24],-0.207
same,glycan array binding signal (z-score),[25],-0.219
